Experimental findings from PubChem BioAssay (NCATS) are described below.

SMILES strings stand for the structures. Inconclusive results are not listed. Active and inactive are the calls of the source. Calls come from the whole dose curve; as a rule, active = well fitted curve in the direction sought with a large enough effect; inconclusive = small, poorly fitted or top-dose-only effect, or another doubt; inactive = no such curve, though single readings can be large or run the other way.

The target in the experiment is Glucagon-like peptide 1 receptor (Homo sapiens) (UniProt P43220). Description: qHTS of GLP-1 Receptor Agonists: LOPAC Validation (AID 624148).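 Note: luminescence from a luciferase reporter switched on by cAMP; higher luminescence signal means agonism.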 Conditions: GLP-1R agonist cell assay; series mostly up to 46.1 µM. An excerpt: The overall goal of this project was to develop a novel assay for discovering small molecule ligands for class B1 G protein-coupled receptors (GPCRs). Very few agonists (or inverse agonists) with generally weak activity for this entire group of physiologically important receptors are known to date. To establish proof-of-principle that this critical bottleneck can be overcome with a suitable screening approach, our studies focused on the class B1 receptor for glucagon-like peptide-1 (GLP-1R), a potential therapeutic target for diabetes and neurodegenerative disease.
Glucagon-like peptide 1 receptor (Homo sapiens), sequence (P43220 whole entry, looked up): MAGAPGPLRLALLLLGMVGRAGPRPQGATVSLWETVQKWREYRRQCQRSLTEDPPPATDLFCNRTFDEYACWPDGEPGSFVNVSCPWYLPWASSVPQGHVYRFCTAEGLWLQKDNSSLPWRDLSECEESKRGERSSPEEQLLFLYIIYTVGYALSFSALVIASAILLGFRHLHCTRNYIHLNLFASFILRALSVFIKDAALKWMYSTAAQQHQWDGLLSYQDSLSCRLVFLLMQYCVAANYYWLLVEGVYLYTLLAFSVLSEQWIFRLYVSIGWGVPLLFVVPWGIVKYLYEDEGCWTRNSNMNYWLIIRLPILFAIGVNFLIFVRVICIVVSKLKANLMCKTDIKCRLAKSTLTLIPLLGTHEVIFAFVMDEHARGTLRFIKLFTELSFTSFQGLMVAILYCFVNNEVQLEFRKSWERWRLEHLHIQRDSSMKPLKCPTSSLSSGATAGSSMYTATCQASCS
The assay was developed in a "mix and measure" format using a cell-based functional readout. Toward this goal, stably transfected HEK293 cell clones were established that co-express (i) a cAMP-responsive luciferase reporter gene, and (ii) GLP-1Rs that upon ligand interaction either stimulate (agonists) or inhibit (inverse agonists) luciferase activity. In different cell lines to be used for screening, expressed GLP-1Rs are specifically optimized for high sensitivity detection of either weak agonists (hypersensitive receptor) or inverse agonists (constitutively active receptor mutant). In addition, control cell lines were developed that express either the cAMP-responsive reporter gene without recombinant GLP-1Rs (enabling initial exclusion of GLP-1R independent effects of candidate probes), or the reporter gene together with wild type GLP-1Rs (for confirmation of probe activity at this receptor), or the reporter gene in combination with the constitutively active orphan receptor GPR119 (enabling initial exclusion of GLP-1R independent inhibitory effects of candidate inverse agonists).
To that end, this assay was optimized for 1536-well format and screened against the MLSMR.
NIH Molecular Libraries Probe Production Network [MLPCN]
NIH Chemical Genomics Center [NCGC]
PI Name: Martin Beinborn, Tufts Medical Center
In a white solid 1536-well plate, 6 uL of cells are dispensed in DMEM without phenol red, 10% Nu serum, and 1% pen-strep medium. The plates are then incubated for 12 hours at 37 deg C at 5% CO2 before 23 nL of compounds are added. After a 4-6 hr incubation at37 deg C and 5% CO2, 3 uL of detection reagent are added and after a 12 min incubation at RT, a luminescent read is obtained on the ViewLux.
For `OC[C@H]1O[C@@H](n2cnc3c(NC4CCCC4)ncnc32)[C@H](O)[C@@H]1O`, the call was inactive. Under `CC(N)C(=O)OC(C)(C)Cc1ccc(Cl)cc1` (stereo not given) stands “inactive”; under `CN1[C@@H](CC(=O)c2ccccc2)CCC[C@H]1C[C@H](O)c1ccccc1`, “inactive”; under `Cc1nc2sccn2c(=O)c1CCN1CCC(=C(c2ccccc2)c2ccc(F)cc2)CC1`, “inactive”. To `CC(=O)N[C@H](C(=O)O)C(C)(C)SN=O` belongs “inactive”. Under `Cc1ccc(O)c(N=Nc2ccccc2)n1` stands “inactive”; under `CN(C)C(N)=NCCC[C@H](N)C(=O)O`, “inactive”. In the case of `O=C(/C=C/c1ccc(O)cc1)c1ccc(O)cc1O`, the compound was classed as inactive.

On to `COC(=O)c1c(C)[nH]c(C)c1C(=O)c1ccccc1Cc1ccccc1`, for which the compound was called inactive.

For the compound `O=C(O)[C@@H]1C[C@H](C(=O)O)N1`, the result was inactive. Turning to `O=C1/C(=C/c2ccsc2)CC/C1=C\c1cccs1`, the outcome was inactive.

In the case of `NC(N)=NC(=O)c1nc(Cl)c(N2CCCCCC2)nc1N`, the compound was classed as inactive. `COc1cc(C(O)CO)ccc1OS(=O)(=O)O` (stereo not given): the call was inactive. Under `Clc1ccc(N2CCN(Cc3c[nH]c4ncccc34)CC2)cc1` stands “inactive”. On to `CC(C)(C=O)Cc1cc(C(C)(C)C)c(O)c(C(C)(C)C)c1`, for which the result was inactive. Under `CCCCN1CCC(n2c(=O)[nH]c3ccccc32)CC1` stands “inactive”; under `CCCCCCCCCCCCCCCCCCNC(=O)OCC(COP(=O)([O-])OCC[n+]1ccsc1)OC` (stereo not given), “inactive”; under `O=C(O)/C=C/C(O)c1ccc(Cl)cc1` (stereo not given), “inactive”. To `O=C(O)c1cc(=O)c2c(Cl)cc(Cl)cc2[nH]1` belongs “inactive”; to `COc1cc2c(CCNC(C)=O)c[nH]c2cc1Cl`, “inactive”; to `CSc1nc(N)c2ncn([C@@H]3O[C@H](COP(=O)(O)OP(=O)(O)OP(=O)(O)O)[C@@H](O)[C@H]3O)c2n1`, “inactive”. To `O=C(CCCCCN1CCN(c2ccccc2-c2ccccc2)CC1)NC1CCCc2ccccc21` (stereo not given) belongs “inactive”; to `Cc1ccccc1CNc1ncnc2c1ncn2C1OC(CO)C(O)C1O` (stereo not given), “inactive”; to `N#C/C(=C\c1ccc(O)c(O)c1)C(=O)NCCCc1ccccc1`, “inactive”.

Regarding `C=CC(=O)c1ccc(CCCCCC)cc1`, the result was inactive.

With `Cn1ncc(S(=O)(=O)Cc2ccccc2)c(Br)c1=O`, the call was inactive.

Regarding `CN(C)c1nc2c(Br)c(Br)c(Br)c(Br)c2[nH]1`, the compound was called inactive. Under `COc1ccccc1N1CCN(CCN(C(=O)c2ccc(I)cc2)c2ccccn2)CC1` stands “inactive”; under `CC(C)ON([C@@H](C(=O)NO)C(C)C)S(=O)(=O)c1ccc(-c2ccccc2)cc1`, “inactive”; under `CCCN(CC1CC1)c1nc(C)nc(Nc2c(Cl)cc(Cl)cc2Cl)c1Cl`, “inactive”. To `Cc1cc(NC(=O)Nc2ccc3c(ccn3C)c2)sn1` belongs “inactive”.

With `O=C(O)[C@@H]1C[C@@H](C(=O)O)N1`, the call was inactive.

`c1cnc2c(c1)ccc1cccnc12`: the outcome was inactive. As for `CN(C)c1nc(N)c(C(=O)N=C(N)N)nc1Cl`, the outcome was inactive. To `COc1cc2nc(N3CCN(C(=O)OCc4ccccc4)C(C(=O)NC(C)(C)C)C3)nc(N)c2cc1OC` (stereo not given) belongs “inactive”; to `NC(=O)C1=CN(C2OC(COP(=O)(O)OP(=O)(O)OC[C@H]3O[C@@H](n4cnc5c(N)ncnc54)[C@H](OP(=O)(O)O)[C@@H]3O)C(O)C2O)C=CC1` (stereo not given in full), “inactive”.

Consider `Cc1ccc(S(=O)(=O)/C=C/C#N)cc1`, for which the result was inactive. To `Oc1cc2c(cc1O)CN(C(=S)NCCc1ccc(Cl)cc1)CCC2` belongs “inactive”; to `N.N.N.N.N.N.N.N.N.N.N.N.N.N.O.O.[Ru+4].[Ru+5].[Ru+5]`, “inactive”. In the case of `N#C/C(=C\c1ccc(O)c(O)c1)C(=O)NCc1ccccc1`, the outcome was inactive.
